{"source": "ChEMBL document CHEMBL3433997", "about": "“St. Jude Leishmania screening dataset” (2016)", "data": [{"molecular_target": "Glucose transporter (Leishmania mexicana) (UniProt O61059)", "test": "ST_JUDE_LEISH: Cytotoxicity at 2uM final concentration against transgenic Leishmania Mexicana promastigotes LmGT2 that are glucose transport deficient and complemented with the L. Mexicana glucose transporter 2. Activity is measured by DNA content using SYBR green in vitro", "format": "functional", "units": {"inhibition": "%"}, "values": [{"smiles": "FC(F)(F)c1ccc2[nH]c(-c3ccc(-c4ccc(CN5CCN(c6cnccn6)CC5)cc4)s3)nc2c1", "inhibition": -2.19}, {"smiles": "CCCS(=O)(=O)c1nc(S(=O)(=O)c2ccc(Cl)cc2)c(N2CCCCC2)s1", "inhibition": -1.01}, {"smiles": "Cc1cccc(-c2ccc(CNC3CCN(CC4Cn5c(=O)ccc6ccc(F)c4c65)CC3)cn2)c1", "note": "(stereo not drawn)", "inhibition": 1.89}, {"smiles": "CCC[C@@H]([C@@H](CC1CCCCC1)C(=O)N[C@H](C(=O)Nc1nccs1)[C@@H](C)OCc1ccccc1)N(O)C=O", "inhibition": 2.53}, {"smiles": "COc1ccc(C2C(C(=O)Nc3ccccc3)=C(C)Nc3c(C(=O)Nc4ccccc4)cnn32)cc1", "note": "(stereo not drawn)", "inhibition": 0.09}, {"smiles": "O=C(Nc1ccccc1F)NC1CCN(c2ccnc(Nc3ccc(F)cc3)n2)CC1", "inhibition": 0.02}, {"smiles": "COc1ccc(C2CCN(CCCCNC(=O)c3ccc(NC(=O)c4ccc(Cl)cc4)cc3)CC2)cc1Cl", "inhibition": 4.45}, {"smiles": "O=C(NCc1cccc(C(F)(F)F)c1)[C@@H]1CCCN1C(=O)c1ccc(O)c(-c2ccc(Cl)c(Cl)c2)c1", "inhibition": 0.24}, {"smiles": "O=C(CCc1c[nH]cn1)Nc1ccc(-c2cccc(-c3nc4ccccc4[nH]3)c2)cc1", "inhibition": 0.03}, {"smiles": "O=C(/C=C/c1ccc(Cl)c(Cl)c1)NCCCCCN1CCC(CCNC(=O)/C=C/c2ccc(Cl)c(Cl)c2)CC1", "inhibition": 0.87}, {"smiles": "COc1ccc2nccc([C@@H](O)CN3CCC(NCc4ccc5scnc5c4)CC3)c2c1", "inhibition": 3.04}, {"smiles": "O=C(c1ccc(-c2ccc(-c3nc4cc(F)ccc4[nH]3)cc2)cc1)N1CCCCC1CN1CCC(O)C1", "note": "(stereo not drawn)", "inhibition": 1.78}, {"smiles": "O=C(CN1C(=O)CC1S(=O)(=O)Cc1ccco1)NCCCCCCc1ccc(F)cc1", "note": "(stereo not drawn)", "inhibition": 0.24}]}]}
